Assay outcomes deposited in PubChem BioAssay by SRMLSC.
Abs 340nm = compound light absorbance at 340 nm, profiling panel, artefact control, biochemical, MLSMR library, data from PS, PMK, MK assays | compound absorbance at 340 nm, fold over control | fold change at 10 µM | 65,000 tested, under 10 active | AID 708, 2007;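 active = at 10 µM dose, initial 340 nm absorbance at least 2 fold that of control wells; inactive = change under 2 fold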;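 note: initial absorbance extrapolated from kinetic A340 decline of NADH oxidation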
MK inhibit = S. pneumoniae MK inhibitors, primary screen, biochemical, PK/LDH-coupled NADH absorbance; mevalonate kinase [Streptococcus pneumoniae D39]; purified MK, PK/LDH-coupled NADH absorbance 340 nm; inhibition, % at 10 µM; hit rate 0.48% among 65,000; AID 555, 2006;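 active = ranked among the strongest by inhibition in the single 10 µM screen, a fixed top-ranked set picked for dose follow-up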
Fluor 339 460 = intrinsic fluorescence of library compounds, ex339/em460 – biochemical, MLSMR library, data from DPM-DC assay, artefact control, profiling panel; fluorescence fold increase at 10 µM; compound autofluorescence, ex339/em460 nm, NADH buffer; hits give high values; 1 = no-compound wells, NADH background; hit rate 5.5% among 65,000;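 active = at 10 µM, mean starting fluorescence two-fold or more over control wells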;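 note: signal is the first read of a kinetic run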
Spn PMK inh = S. pneumoniae PMK inhibitors, primary screen, biochemical, mevalonate pathway, pilot trial included; phosphomevalonate kinase (Streptococcus pneumoniae D39); inhibition, % at 10 µM; hit rate 0.49% among 65,000; purified PMK, PK/LDH-coupled NADH absorbance 340 nm; AID 539, 2006;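 active = top-ranked compounds by inhibition in the single 10 µM screen, taking a fixed number of the strongest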;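 note: 0% = full reaction with DMSO carrier and 100% = background rate without enzyme reaction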
Spn DPM-DC inh = S. pneumoniae DPM-DC inhibitors, primary screen, biochemical, PK/LDH-coupled NADH fluorescence. purified DPM-DC. diphosphomevalonate decarboxylase (Streptococcus pneumoniae D39). hit rate 0.49% among 65,000. calls only at 10 µM;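 active = the 320 compounds with the highest percent inhibition in the single-dose primary screen, excluding strongly autofluorescent ones, cut at about 32% in these data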;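 note: kinetic rate of NADH fluorescence loss reporting ADP formed by the decarboxylase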
NADH coupling = inhibitors of PK/LDH coupling enzymes, profiling panel, artefact control, biochemical, MLSMR library. hit rate 0.02% among 65,000. IC50, µM (series often up to 10 µM), for the others: at the top dose inhibition. coupled PK/LDH NADH assays, four targets. AID 774, 2007;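 active = single-dose screening hits from any of four coupled enzyme assays that gave an IC50 when retested across doses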;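 note: the DPM-DC format reads NADH fluorescence rather than 340 nm absorbance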
Numbers without * were called inactive; i = inactive; . = no result shown; + = active, no number. A selection: hits, their analogues and other compounds. The true share with any hit is near 6.5%.

SMILES	Abs 340nm	MK inhibit	Fluor 339 460	Spn PMK inh	Spn DPM-DC inh	NADH coupling
O=C(CN1CCC(O)CC1)N1c2ccccc2C=Cc2ccccc21	1.06	0.0	1.13	0.0	i	0.0%
O=C(CC1Oc2ccccc2NC1=O)NCCCN1CCN(C2CCCCC2)CC1 (stereo unspecified)	1.04	8.0	1.1	0.0	i	3.0%
Cc1oc2cc(OCC(=O)O)ccc2c(=O)c1Oc1ccccc1	1.05	5.0	1.28	0.0	i	2.0%
N#Cc1c(NCCCO)nc(NCc2ccccc2)c2c1CCN(Cc1ccccc1)C2	1.01	13.0	2.42*	17.0	+	23.0%
O=C(CN1CCN(C(c2ccccc2)c2ccccc2)CC1)NC(=O)NCc1ccco1	1.01	0.0	1	12.0	i	4.0%
CN1CCCN(Cc2ccccc2C(F)(F)F)CC1	1.07	57.0*	1.14	10.0	i	22.0%
CCN(C(=O)CN1CCN(c2ccc(O)cc2)CC1)c1c(N)n(Cc2ccccc2)c(=O)[nH]c1=O	1.02	2.0	1.04	13.0	i	6.0%
COc1ccc(CCNC(=O)CN2CCCc3ccccc32)cc1OC	1	0.0	1.02	9.0	i	3.0%
N=c1n(CCN2CCOCC2)c2ccccc2n1CC(=O)c1ccc(Cl)c(Cl)c1	0.98	2.0	1.06	26.0*	i	9.0%
COC(=O)c1ccc(-c2nc3ccc(C)cc3o2)cc1	1.08	10.0	3.76*	17.0	.	14.0%
COc1nc(-c2ccc(C)cc2)ccc1-c1noc(-c2ccco2)n1	1.08	0.0	2.36*	10.0	i	9.0%
CCOc1ccc(Nc2oc(-c3cccs3)nc2C#N)cc1	1.15	3.0	3.04*	0.0	.	2.0%
CCCn1nnc(NC(=O)c2ccco2)n1	1.05	9.0	1.12	6.0	i	9.0%
CC(=O)Oc1ccc2cc(-c3nc4ccccc4n3C)c(=O)oc2c1	1.15	6.0	2.14*	0.0	.	3.0%
Cc1nc(NCCCn2ccnc2)c2ccccc2n1	1.02	6.0	1.02	15.0	i	7.0%
O=C(COc1ccccc1)n1nc(-c2ccc(Cl)cc2)nc1NCc1ccco1	1.08	13.0	1.09	7.0	i	7.0%
O=C(NCCCNC(=O)c1ccccn1)c1ccccn1	0.99	0.0	1.06	25.0*	i	4.0%
CC1Cc2nc(SCC(=O)OCc3ccccc3)n(C)c(=O)c2S1 (stereo unspecified)	1.1	0.0	1.07	9.0	i	3.0%
Cc1cc2n(n1)C(c1sccc1C)Nc1ccccc1-2 (stereo unspecified)	1.01	3.0	1.82	2.0	i	3.0%
CN(C)CCNC(=O)c1ccc(COCC(F)(F)F)cc1	0.99	8.0	1	1.0	i	3.0%
CC1=C(C#N)C(c2cccnc2)C2=C(CC(C)(C)CC2=O)N1 (stereo unspecified)	1.08	7.0	2.08*	14.0	.	11.0%
Cc1ccccc1CS(=O)(=O)CCC(=O)N1CCN(c2ccc(N3CCOCC3)nn2)CC1	0.98	2.0	3.42*	14.0	.	5.0%
CCc1ccccc1NC(=O)CSC1=C(C#N)C(c2ccc3c(c2)OCO3)C2=C(CCCC2=O)N1 (stereo unspecified)	1.05	8.0	1.18	4.0	i	4.0%
COc1ccc(C(=O)N2CCN(Cc3cc(OC)c(O)c(OC)c3)CC2)cc1OC	1.03	9.0	1.08	4.0	i	4.0%
O=C1CN(C(=O)COC(=O)C2=COCCO2)c2ccccc2N1	1.02	56.0*	1.13	23.0	i	26.0%
SMILES	Abs 340nm	MK inhibit	Fluor 339 460	Spn PMK inh	Spn DPM-DC inh	NADH coupling
CCn1c(=O)c(C2=NS(=O)(=O)c3ccccc3N2)c(O)c2ccccc21	1.1	0.0	2.48*	12.0	i	11.0%
N=c1c(C(=O)NCc2ccc(F)cc2)cc2c(=O)n3ccccc3nc2n1CCCN1CCOCC1	0.98	1.0	2.95*	14.0	.	2.0%
O=c1cc(-c2ccco2)oc2ccc(Cl)cc12	1.05	7.0	2.35*	5.0	.	2.0%
CCn1nnc(NC(=O)c2ccc(-c3ccc(Cl)cc3)o2)n1	1.03	5.0	2.09*	11.0	i	3.0%
Cc1c(NC(=O)Cn2cnc3c(=O)n(C)c(=O)n(C)c32)cccc1-c1nc2ccccc2o1	1.05	1.0	1.1	0.0	i	0.0%
O=C(CN1c2cccc3cccc(c23)S1(=O)=O)NCc1ccc2c(c1)OCO2	1.09	2.0	1.82	2.0	i	7.0%
c1cc(-c2nc3ccccc3o2)nc(-c2nc3ccccc3o2)c1	0.98	10.0	1.16	15.0	i	5.0%
CCOC(=O)c1oc2ccccc2c1NC(=O)COc1cccc(OC)c1	1.07	3.0	2.92*	11.0	i	8.0%
COc1ccc2[nH]c(C)c(CN3CCCCC3)c(=O)c2c1	1.02	8.0	2.76*	14.0	i	8.0%
COc1cc(-c2nnc(CSc3nc4ccccc4s3)o2)cc(OC)c1OC	1	5.0	1.06	10.0	i	6.0%
CCN(CC)C(=O)C1CCCN(Cc2ccc(N(C)C)cc2)C1 (stereo unspecified)	1	50.0*	1.02	0.0	i	6.0%
O=C(c1cc2c(=O)oc3ccccc3c2s1)N1CCOCC1	1.09	8.0	0.96	17.0	i	10.0%
COc1ccc(-c2cc(C(F)(F)F)n3nc(C(=O)NCc4ccco4)cc3n2)cc1	1.1	0.0	2.18*	0.0	.	0.0%
COc1ccc(NC2CC(=O)NC2=O)cc1 (stereo unspecified)	1.02	0.0	1.14	26.0*	i	9.0%
N#Cc1nc(-c2cccs2)oc1NCc1ccco1	1.06	4.0	2.25*	0.0	.	2.0%
CCC(=O)N1CCN(c2nc(-c3ccccc3)c3c(c2C#N)CCCC3)CC1	1.02	0.0	2.08*	16.0	.	2.0%
Cc1nnc(NS(=O)(=O)c2ccc(N)cc2)s1	0.99	6.0	1.05	2.0	i	1.0%
COc1ccc(-c2ccc(-c3noc(-c4ccco4)n3)c(OC)n2)cc1	1.24	10.0	3.69*	1.0	.	6.0%
CCCn1c(Nc2nc3ccccc3n2C)nc2ccccc21	1.16	5.0	2.13*	4.0	i	4.0%
